# Assay outcomes: PubChem BioAssay, National Center for Advancing Translational Sciences (NCATS)
# RE007 growth inh: less growth of the S. pombe RE007 Vpr strain; S. pombe RE007 Vpr strain, BacTiter-Glo ATP luminescence, 24 h; Potency, µM (doses to about 92.2 µM), without a hit: at the highest dose activity change, negative = less growth, hits mostly inhibitors; actives 0.21% (n = 360,000); active means well fitted falling curve with a large enough effect; inconclusive means small, poorly fitted or top-dose-only effect; inactive means no such curve, though single readings can be large or run the other way; further: nearly all actives have a fitted effect of over 50% in size
#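 Fission yeast strain RE007, carrying one chromosomally integrated HIV-1 vpr copy, was seeded at OD 0.01 in PMG+AL medium with 23 nL pinned compound. After 24 h at 30 °C and 99% humidity, viability was read by BacTiter-Glo luminescence.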
# Sm TGR block: inhibitors of Schistosoma mansoni thioredoxin glutathione reductase. Q962Y6. purified TGR, DTNB reduction, TNB absorbance 405 nm. Potency, µM (top dose mostly 114 µM), without a hit: at the top dose activity change, negative = inhibition, most hits filed as inhibitors. actives 3% (n = 360,000); further: nearly all actives have a fitted effect of over 60% in size
#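 First, TGR (20 nM dispensed) and NADPH were mixed with compound. Second, a 15 min room-temperature incubation followed. Third, further NADPH and then DTNB were added to start the reaction. Finally, TNB absorbance was monitored kinetically.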
# AmpC no deterg: AmpC beta-lactamase inhibition without detergent; actives 0.52% (n = 330,000); P00811; AmpC nitrocefin hydrolysis, absorbance 480 nm, 0.0001% Triton; Potency, µM (doses to about 57.1 µM), for the others: top-dose activity change, negative = inhibition, hits mostly inhibitors;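 further: plate controls were no compound for no effect and no enzyme for full effect; nearly all actives have a fitted effect of over 20% in size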
# Target sequence (P00811 whole entry, looked up): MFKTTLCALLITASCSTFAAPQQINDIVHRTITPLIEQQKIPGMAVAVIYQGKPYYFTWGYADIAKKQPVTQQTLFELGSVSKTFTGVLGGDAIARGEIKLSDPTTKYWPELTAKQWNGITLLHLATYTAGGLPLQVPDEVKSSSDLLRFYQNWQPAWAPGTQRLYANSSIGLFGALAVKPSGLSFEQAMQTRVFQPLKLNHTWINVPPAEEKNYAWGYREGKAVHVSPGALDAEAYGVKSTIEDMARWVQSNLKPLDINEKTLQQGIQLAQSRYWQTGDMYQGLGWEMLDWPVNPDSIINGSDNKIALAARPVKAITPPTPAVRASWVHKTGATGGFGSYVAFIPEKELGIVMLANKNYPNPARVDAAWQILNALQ
#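 AmpC (5.3 nM in the dispensed reagent) in 20 mM phosphate pH 7.0 with 0.01% (detergent screen) or 0.0001% Triton X-100 was preincubated with compounds for 15 min at room temperature. Nitrocefin was then added from an 800 uM solution, and hydrolysis was followed at 480 nm.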
# Giardia FBPA inh: blocks Giardia fructose-bisphosphate aldolase activity; actives 0.71% (n = 290,000); A8B2U2; purified Giardia FBPA; Potency, µM (titrated, usually from 59.6 µM), for inactives: at the highest dose activity, negative = inhibition, most hits filed as inhibitors; AID 2451; further: nearly all actives have a fitted effect of over 55% in size
# Target sequence (A8B2U2 whole entry, looked up): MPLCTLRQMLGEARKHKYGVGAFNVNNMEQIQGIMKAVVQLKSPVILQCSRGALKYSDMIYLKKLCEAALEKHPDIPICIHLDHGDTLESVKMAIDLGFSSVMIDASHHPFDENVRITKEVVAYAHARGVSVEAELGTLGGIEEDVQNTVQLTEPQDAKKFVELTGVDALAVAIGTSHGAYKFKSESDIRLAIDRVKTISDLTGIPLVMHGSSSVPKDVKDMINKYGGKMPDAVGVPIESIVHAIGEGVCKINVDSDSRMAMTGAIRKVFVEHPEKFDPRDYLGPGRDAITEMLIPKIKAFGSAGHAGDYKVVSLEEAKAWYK
#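 Giardia FBPA (40 nM reagent) was preincubated 10 min at RT with compound (up to 57.5 uM final), then substrate plus GAPDH/TPI/NAD/arsenate coupling system with diaphorase/resazurin was added; resorufin fluorescence (525/598 nm) was read after 20 min.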
# AmpC detergent: blocks E. coli AmpC beta-lactamase in detergent assay. P00811. AmpC hydrolysis of nitrocefin, absorbance 480 nm, 0.01% Triton. Potency, µM (series often up to 114 µM), inactives show at the top dose activity change, negative = inhibition, hits mostly inhibitors. actives 0.041% (n = 370,000);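 further: 0% = no-compound wells and -100% = no-enzyme wells; nearly all actives have a fitted effect of over 25% in size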
#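 AmpC (5.3 nM in the dispensed reagent) in 20 mM phosphate pH 7.0 with 0.01% (detergent screen) or 0.0001% Triton X-100 was preincubated with compounds for 15 min at room temperature. Nitrocefin was then added from an 800 uM solution, and hydrolysis was followed at 480 nm.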
# The depositor's hits bear a star; ? = inconclusive; nt = no result given; [ ] = dose if it differs, or a comment. An excerpt weighted towards active compounds, which were near 3.4% of everything screened. Unless noted, the call rests on the fitted dose curve; in most records, active means well fitted curve in the direction sought with a large enough effect; inconclusive means small, poorly fitted or top-dose-only effect, or another doubt; inactive means no such curve, though single readings can be large; an effect the other way counts as inactive or inconclusive. Unless noted, on the % scale 0 is the no-effect control and ±100 the full control effect; potency means the concentration at half of the fitted maximal effect.
SMILES,RE007 growth inh,Sm TGR block,AmpC no deterg,Giardia FBPA inh,AmpC detergent
CCN(c1ccccc1)S(=O)(=O)c1ccc(Cl)c(NC(=O)COC(=O)c2cc(O)c3ccccc3c2O)c1,nt,3.55µM*,3.98µM*,5µM*,-3.1%
NC(=O)C[C@H](NC(=O)Cc1ccc(O)cc1O)C(=O)O,nt,nt,nt,-14.5%,nt
CCOC(=O)C1CCN(C(=O)C(C)N(c2ccc(Oc3ccccc3)cc2)S(C)(=O)=O)CC1 (centres undefined),-4.2%,0.6%,187.4%,-2.3%,8.8%
O=C(N/N=C/c1ccccn1)c1cc(C2CC2)nc2ccccc12,13.8%,-3.1%,-16.5%,8.3%,2.0%
COc1cccc(N/N=C/c2cccc(Br)c2O)c1,3.8%,35.5µM*,?,-10.0%,-1.3%
O=C(OCc1nnc(-c2ccccc2)o1)c1ccc(Br)o1,-19.4%,-2.6%,-16.5%,nt,-5.1%
CCc1ccccc1NC(=O)c1cccc(NC(=O)/C=C/c2ccco2)c1,-12.3%,20µM*,-32.4%,-10.4%,-0.1%
COc1ccc(-c2nc(CS(=O)CC(=O)NC3CCCCC3)c(C)o2)cc1OC (centres undefined),-0.9%,35.5µM*,25.2%,nt,1.9%
O=C(Cn1c(=O)n(Cc2ccco2)c(=O)c2c3c(sc21)CCCC3)Nc1ccccc1,-5.3%,50.1µM*,?,-6.0%,?
CN1CCN(CCC(=O)N/N=C/c2ccccn2)CC1,6.8%,-7.9%,-3.3%,23.7%,-19.3%
O=C(NCCc1nc2ccccc2[nH]1)c1ccco1,0.6%,8.1%,-4.2%,-12.0%,?
CCN(CC)S(=O)(=O)c1ccc(NN=C(C#N)C#N)cc1,-5.4%,7.94µM*,-48.2%,24.8%,2.7%
Cc1ccccc1NC(=O)c1csc2c1CCCC2,-1.6%,3.1%,0.0%,-6.7%,1.6%
CSc1nsc(/C=C/Nc2cccc(Cl)c2)c1C#N,-0.8%,-4.4%,nt,-22.7%,?
O=Cc1ccccc1-n1cccn1,6.4%,-10.5%,-6.5%,0.4%,0.8%
CC1(c2nnnn2Cc2ccccc2)CCC(=O)N1C1CC1 (centres undefined),6.7%,nt,nt,nt,nt
O=C1[C@@H]2[C@@H](CN3CN(c4ccccc4)N=C(c4ccccc4)[C@@]23c2ccccc2)C(=O)N1c1ccccc1,39.8µM*,nt,nt,nt,nt
CC(C)(C)NC(=O)Cc1ccc(Cl)c(Cl)c1,11.6%,16.3%,-28.6%,-2.7%,7.7%
CCN(CC)C1CC(=O)N(c2cccc(Cl)c2)C1=O (centres undefined),5.62µM*,3.98µM*,-19.4%,12.1%,-7.8%
CNc1ccc(S(=O)(=O)NCC(=O)OCC(=O)Nc2cccc(Cl)c2Cl)cc1[N+](=O)[O-],-17.9%,-6.2%,25.1µM*,-1.9%,-4.1%
O=C(Nc1ccc(Br)cc1C(=O)c1ccccc1Cl)c1ccc(Br)cc1,nt,2.0%,nt,nt,11.0%
COc1ccc(C(C)=O)cc1COC(=O)c1cnc(Cl)c(Cl)c1,-18.4%,1.41µM*,-10.6%,1.2%,-3.6%
Cc1ccnc(NC(c2ccccn2)c2c(C)[nH]c3ccccc23)c1 (centres undefined),-5.0%,0.282µM*,-1.3%[2.29 µM],0.2%,-7.4%
CC(=O)Nc1cc2c(=O)n(Cc3ccccc3)c(C)nc2cc1N1CCOCC1,6.8%,6.31µM*,-8.8%,-18.3%,-15.5%
CCCCCC(=O)NNC1CC(=O)N(c2cccc(OCC)c2)C1=O (centres undefined),-3.4%,31.6µM*,20.8%,10.1%,-1.3%
SMILES,RE007 growth inh,Sm TGR block,AmpC no deterg,Giardia FBPA inh,AmpC detergent
CCc1cccc(C)c1NC(=O)CSc1nnc(CC)n2c1cc1occc12,nt,1.1%,nt,nt,7.1%
Nc1cc(OC(=O)c2ccco2)nn1S(=O)(=O)c1ccc(F)cc1,-15.0%,31.6µM*,-25.2%,-1.3%,2.5%
Cc1ccc([C@@H]2CC=C(C(=O)O)[C@H](c3ccc(F)cc3)N2S(=O)(=O)c2ccccc2C)cc1,-5.7%,nt,-6.1%,nt,nt
O=c1c2ccccc2sn1-c1ccc(Cl)cc1Cl,44.7µM*,nt,nt,nt,nt
Cc1cc(/C=C(\C#N)C(=O)NCCc2c[nH]c3ccccc23)c(C)n1C,-1.3%,-3.6%,25.1µM*,-3.1%,-6.1%
CCOC(=O)CNC=C(C(=O)OCC)C(=O)OCC,-2.1%,-7.5%,?,-0.9%,1.1%
CCOc1ccc(CC2C(=O)NC(=O)N(c3ccc(CC)cc3)C2=O)cc1 (centres undefined),-4.3%,-24.6%,-13.3%,7.1%,3.1%
Oc1ccc(/C=N/N=C/c2ccc(O)c(O)c2)cc1O,11.2%,?,-18.0%,?,-25.6%
Cc1ccc2c(C(=O)CN3CCCC(C)C3)c(C)[nH]c2c1 (centres undefined),-8.7%,35.5µM*,-19.8%,-4.5%,?
OC(C#CCN1CCCCCC1)(c1ccccc1)c1cccnc1 (centres undefined),15.1%,14.1µM*,-7.0%,?,8.6%
O=S(=O)(N/N=C/c1ccccc1OCc1ccc(Cl)cc1)c1ccccc1,9.9%,6.3%,-8.4%,-9.2%,-7.6%
CC(=O)N(C1=C(N)C(=O)c2ccccc2C1=O)C(C)C,-24.6%,7.08µM*,-11.4%,?,2.6%
C=CCN1CN(S(=O)(=O)c2cccc(Cl)c2)c2nc3ccccc3nc21,8.2%,-24.3%,-7.2%,-17.5%,-0.8%
CN1CCN(C(c2ccc(Cl)cc2)c2cc(Cl)c3cccnc3c2O)CC1 (centres undefined),7.7%,0.355µM*,-1.9%,-6.0%,-6.5%
CCOc1ccc(C(=O)OCC(=O)Nc2nc(OC)cc(OC)n2)cc1OCC,15.0%,-35.2%,-26.1%,4.2%,-14.3%
CCOc1ccc(S(=O)(=O)N2CCCCC2)cc1NC(=O)CCc1ccc(OC)cc1,4.8%,-11.2%,-42.4%,nt,-6.5%
COc1ccc(-c2c3c(cc4ncn(Cc5ccccc5)c24)COC3=O)cc1,30.9%,31.6µM*,-18.0%,nt,4.4%
COc1ccc(/C=C(/CC(=O)NCc2ccc(Cl)cc2)c2nc3ccccc3s2)cc1,12.8%,3.4%,17.8µM*,10.2%,3.3%
CCc1nnc(NC(=O)CSc2ncc(-c3ccccc3)n2C)s1,-1.7%,5.9%,-4.9%,6.6%,-8.2%
S=C(Nc1ccc2c(c1)OCO2)Nc1ccc2c(c1)OCO2,-28.7%,-16.7%,-3.8%,-27.2%,?
Cc1occc1-c1nnc(SCC(=O)c2ccccc2)n1CC1CCCO1 (centres undefined),-6.8%,28.2µM*,95.0%,-3.5%,-16.7%
CCOc1ccc(NC(=O)CCNS(=O)(=O)c2ccc3c(c2)CCCC(=O)N3)cc1,nt,3.4%,nt,nt,28.3%
COC(=O)Cc1ccc(NC(=S)N2CCN(C)CC2)cc1,4.8%,nt,-11.8%,1.9%,5.7%
